Target: KRTAP10-10
Assay: pooled miR-30 sensor sort-seq; sequence = guide strand
Details: shRNA
Note: reference of the scale not given here.

| Sequence | sensor-assay potency score (higher = more potent) |
| --- | --- |
| TAGGCACGAAGCACACAGGCTT | 0.129 |
| AAGACTCGGAGCAGGTAGGCAC | -0.677 |
| TTACAGACGGGCACGCAGCAGA | -0.719 |
| TGCAGGAGCTGGTGTAGCCTGA | -0.876 |
| TTGTTACAGACGGGCACGCAGC | -1.52 |
| TTAGTTCTGCAGAACTTGGGTC | 0.494 |
| TGGGCAGTCGACTACCCGCCAA | -1.3 |
| AAGCACACAGGCTTGTTACAGA | -0.517 |
| TAGACTGCTGGTAGCATGGGGT | -0.566 |
| TAGCATGGGGTTGTGCAGGAGC | -0.83 |
| TAGCAGACGGACTTAGAGCAGA | -0.81 |
| TGGTAGCATGGGGTTGTGCAGG | -1.66 |

Target: KRTAP10-2
Assay: as above
Details: shRNA

| Sequence | sensor-assay potency score (higher = more potent) |
| --- | --- |
| CAGCACACAGCTTTGCAGCAGA | -2.3 |
| AACAGGTACACAGCAGATGGAC | -1.3 |
| TGGGCACGCAGCACACAGCTTT | -1.18 |
| AGCAGGACTGCTGACACGGGGA | -1.24 |
| ACACAGCAGATGGACTTGCAGC | -1.45 |
| TGGCCTGAGGAAAAGCTGCAGG | -1.08 |
| AGCATGAAGAGGATGACTCAGA | -1.89 |
| TTGCAGCAGACGGACACACAGC | -1.17 |
| AAGAGGATGACTCAGAGCAGGT | -1.29 |
| TAGACTGCTGGCAGCACGGAGA | -0.939 |
| TACACAGCAGATGGACTTGCAG | -0.914 |
| TTGGTGCAGGCGCTGGAGCAGA | -1.45 |

Target: KRTAP13-1
Assay: as above
Details: shRNA

| Sequence | sensor-assay potency score (higher = more potent) |
| --- | --- |
| TAGGAAAAGCCACAGGAGGAGG | -1.49 |
| TAACCCAGGGATCTGAAGCCAC | -0.898 |
| TAGAATAAGAGGCTAATTCTTT | -0.634 |
| TAGACCTGGTTGCTGGGGTAGG | -1.13 |
| TCTGTAGCAAGAAGACTGGCAG | 0.163 |
| TTGGTCTGTAGCAAGAAGACTG | -0.458 |
| TCCAACGCCATAGCCCAGGGAA | -1.31 |
| TCCACATAGGATGTCTGGCAGC | -1.92 |
| ACATAGGATGTCTGGCAGCTGG | -1.73 |
| TAGCAAGAAGACTGGCAGCTCC | -0.434 |
| TGGTCTGTAGCAAGAAGACTGG | -0.92 |

Target: KRTAP13-2
Assay: as above
Details: shRNA

| Sequence | sensor-assay potency score (higher = more potent) |
| --- | --- |
| TAGGACGTCTGGCAGCTGGTGG | -1.01 |
| TCCACATAGGACGTCTGGCAGC | -2.1 |
| TAAGTCGTCTTGCAAGGACTGC | -0.646 |
| TAACCCAGGGATCTGACACCAC | -0.823 |

From the OligoGym collection
